Source: PubChem
Sampled rows, rich in hits. Any-hit rate of the full collection: about 12%.
Shiga toxin inh: blocks Shiga toxin action in Vero cells; Vero cells, Shiga toxin protein synthesis inhibition reporter; inhibition, % at 38.7 µM; actives 9.2% (n = 290,000); in the data active = inhibition mostly above about 28%, no sharp cut-off; inactive = mostly below about 43%; note: 0% is about no effect
FMDV antiviral: antivirals against foot and mouth disease virus; FMDV antiviral cell-based qHTS; Potency, µM (top dose mostly 57.9 µM), without a hit: at the top dose activity change, negative = inhibition, most hits filed as inhibitors; actives 1.2% (n = 410,000); AID 1159524; calls by dose curve; tested in HEK293T cells; note: read-out not given here; potency is the fitted concentration of half-maximal effect; % is set by controls: 0 for no effect and ±100 for the full control effect; nearly all actives have a fitted effect of over 45% in size
CHX counter: counter-screen hit for Shiga toxin inhibitors, cycloheximide; cell reporter, cycloheximide protein synthesis inhibition counterscreen; max response, %; actives 12% (n = 300,000); AID 2314; in the data active = max response mostly above about 13%, no sharp cut-off; inactive = mostly below about 14%; note: read at 38.3 µM for the half of the compounds with a filed dose; 0% is about no effect
Sm TGR inh: S. mansoni TGR enzyme inhibition; AID 485364; actives 3% (n = 360,000); purified TGR, DTNB reduction, TNB absorbance 405 nm; Q962Y6; Potency, µM (titrated, usually from 114 µM), inactives show at the highest dose activity change, negative = inhibition, hits mostly inhibitors; active = well fitted inhibition curve with a large enough effect; inconclusive = small, poorly fitted or top-dose-only effect; inactive = no such curve, though single readings can be large or run the other way; note: potency is the fitted concentration of half-maximal effect; % is set by controls: 0 for no effect and ±100 for the full control effect; nearly all actives have a fitted effect of over 60% in size
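First, TGR (20 nM dispensed) and NADPH were mixed with compound. Second, a 15 min room-temperature incubation followed. Third, further NADPH and then DTNB were added to start the reaction. Finally, TNB absorbance was monitored kinetically.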
Numbers without * were called inactive; ? = inconclusive; nt = not tested or not shown; + = active, no number; ! = repeats disagree.

SMILES	Shiga toxin inh	FMDV antiviral	CHX counter	Sm TGR inh
CCOC(=O)c1c(S(=O)(=O)N2CCC(C(=O)Nc3cccc(C#N)c3)CC2)c(C)n(C)c1C	nt	-11%	nt	4%
COc1cccc(CNC(=O)c2c(C)oc3nc(C)nc(N4CCOCC4)c23)c1	nt	-8%	nt	10%
COc1ccc(NC(=O)CCS(=O)(=O)c2nc(-c3cccs3)cc(C(F)(F)F)n2)cc1OC	nt	22µM*	nt	40µM*
CCN1C(=C2C(=O)c3ccccc3C2=O)C=Cc2ccccc21	39*	22%	25*	-25%
COc1cc2c(cc1OC)CN(C(=O)Nc1ccccc1)CC2	-7	16%	5	-16%
CCOc1ccc(CCNC(=O)c2nnc(Cc3ccc(Cl)cc3Cl)o2)cc1OCC	nt	-23%	nt	8%
COc1cccc(-n2c(-c3ccco3)nc3c(cnn3-c3ccc(C)cc3)c2=O)c1	nt	?	nt	-10%
C/C(=N\NC(=O)c1c(C)nc2ccccn12)c1ccco1	42*	3%	32*	-14%
CCN(C(=O)Cn1c(=O)oc2cc(S(=O)(=O)N3CCCCCC3)ccc21)c1cccc(C)c1	nt	-21%	nt	-1%
Cc1ccc(OCC(=O)Nc2ccc(OCc3cc(=O)n4cccc(C)c4n3)cc2)cc1C	nt	-17%	nt	0%
CCOc1ccc(NC(=S)Nc2ccc3nsnc3c2)cc1	57*	31%	33*	?
CCC(=O)NC(c1ccc(Cl)cc1Cl)c1ccc2cccnc2c1O (stereo not given)	nt	-6%	11	0%
COc1ccc(/C=C/C(=O)N2CCNC(=O)C2)c(OC)c1	27	45%	14*	2%
CCOc1ccc(CCNC(=O)CS(=O)Cc2nc(-c3ccccc3C)oc2C)cc1OCC (stereo not given)	21	-12%	0	35µM*
CCCc1cc(C(=O)NCc2cccnc2)no1	1	24%	-1	0%
CC(C)(C)OC(=O)N1CCNc2ccccc2C1	+	14%	12*	4%
NC(=O)c1ccccc1NCC(=O)c1ccc(F)cc1	48*	6%	29*	3%
N#Cc1c(C(F)(F)F)cc(-c2cccs2)nc1SCC(=O)Nc1cccc(C(F)(F)F)c1	nt	-8%	nt	-1%
CCn1c2c(c(=O)n3ncc(C(=O)Nc4ccc(OC(F)(F)F)cc4)c13)CN(Cc1ccc(OC)cc1)CC2	nt	-23%	nt	9%
COc1ccc(NC(=O)c2oc3c(c2C)-c2nn(Cc4ccccc4Cl)cc2CC3)cc1OC	nt	-28%	nt	-3%
COc1c(Cl)cc(Cl)cc1/C=C(\C#N)c1nc2ccccc2[nH]1	nt	?	nt	7%
COc1ccc(OCCNc2cc(Cl)ccc2[N+](=O)[O-])cc1	1	nt	17*	5%
CC(C)(C)C(=O)Nc1ccc2nc(SCCOc3ccccc3Cl)sc2c1	nt	?	nt	7%
COc1ccccc1Nc1nc(C2(C)CCC(=O)O2)cs1 (stereo not given)	62*	9%	52*	3%
Cc1ccc(OCCNC(=O)CNC(=O)c2ccccc2Cl)cc1	nt	-2%	nt	-10%
SMILES	Shiga toxin inh	FMDV antiviral	CHX counter	Sm TGR inh
CCS(=O)(=O)N1CCc2cc(C(=O)Nc3ccc(OC)cc3OC)ccc21	nt	-28%	nt	-2%
CCc1nc(SCC(=O)c2ccc(Cl)s2)c2oc3ccccc3c2n1	89*	-10%	46*	30%
C#Cc1ccc([C@@H]2C=C(C(=O)N3CCN(Cc4ccccc4)CC3)O[C@H](OCCCCO)C2)cc1	8	nt	-2	13µM*
Cc1cc(C)c2cc(C(c3nnnn3CC3CCCO3)N3CCN4CCCC4C3)c(=O)[nH]c2c1 (stereo not given)	-3	-13%	-4	22µM*
Cc1noc(C)c1S(=O)(=O)NCCc1csc2nc(-c3ccc(Cl)cc3)nn12	nt	-2%	nt	7%
COc1ccc(Cl)cc1NC(=O)CN1c2ccccc2S(=O)(=O)c2ccccc21	nt	-31%	nt	-3%
CCCn1c(-c2ccc(OC)cc2)nc2ccccc21	10	-13%	13*	-1%
O=C(O)c1cccnc1SC1CC(=O)N(c2ccccc2)C1=O (stereo not given)	-3	-18%	-3	50µM*
Cc1ccccc1N(C)S(=O)(=O)c1nnc(NC(=O)c2ccco2)s1	1	7%	3	25µM*!
COc1ccccc1CCc1nnc(CCC(=O)N(C)Cc2ccncc2C)o1	8	-8%	-1	0%
Cc1cccc(-c2cnn(-c3ccccc3)c2N)c1	101*	45%	44*	9%
Cc1ccc(CNC(=O)Nc2ccc(C)cc2)cc1	61	56%	22*	8%
CC(C)c1ccc(CN2CCN(C(=O)CCl)CC2)cc1	10	18µM*	3	?
Cc1cc(C(=O)Nc2cccc3ccccc23)n(-c2ccccc2)n1	22	-12%	8	-5%
COc1cccc(F)c1C(=O)NC(=O)Nc1ccc2nc(C)oc2c1	7	34%	6	32µM*
O=C(NCc1ccccn1)Nc1ccc(Cl)cc1Cl	66*	66%	37*	-20%
COc1ccc(/C=C/C(=O)N2CCN(c3ccccc3)CC2)cc1S(=O)(=O)N1CCOCC1	16	14µM*	-1	6%
CCCCc1nc2cc(C(=O)N3CCCCC3CC(=O)OCC)ccc2o1 (stereo not given)	37	50%	31*	-2%
Cc1cc(NC(=O)c2ccc(C(C)(C)C)cc2)no1	nt	-21%	nt	nt
Cc1csc2nc(COC(=O)CNC(=O)c3ccc(F)cc3)cc(=O)n12	nt	-2%	nt	2%
COc1ccc(OC)c(Nc2nc(-c3c(C)nc4ncccn34)cs2)c1	1	?	2	-24%
CC(C)(C)C(=O)Nc1ccc(C(=O)Nc2cccnc2)cc1	52	22%	43*	4%
C/C(=N\NC(=O)c1cccc([N+](=O)[O-])c1)c1cccc(NC(=O)C2CC2)c1	14	-2%	17*	11%
CSc1ccccc1C(=O)NC1CCCCCC1	-6	0%	1	19%
O=C(Nc1nc2c(F)cc(F)cc2s1)C1CC(=O)N(Cc2ccco2)C1 (stereo not given)	47	8%	24*	5µM*
SMILES	Shiga toxin inh	FMDV antiviral	CHX counter	Sm TGR inh
COc1cccc(NC(=O)COC(=O)c2ccccc2C(=O)N2CCN(c3ccccc3)CC2)c1	4	18µM*	2	-5%
CC(=O)c1ccc(OC(=O)COc2ccccc2Cl)cc1	25	-6%	-2	40µM*
Cc1nc2nc(SCc3c(F)cccc3Cl)nn2c(C)c1Cc1ccccc1	nt	42%	nt	4%
Cc1cc(Cl)ccc1NC(=O)Cn1nc(C)c2c(C)n(-c3ccccc3)nc2c1=O	nt	-18%	nt	-11%
COc1ccccc1N1CCN(/N=C/c2ccc(Cl)c([N+](=O)[O-])c2)CC1	43*	27%	55*	-6%
CC(=O)c1ccc(C(=O)N(Cc2cccnc2)c2nc3c(Cl)cccc3s2)cc1	nt	-11%	nt	-2%
Cc1ccc(C2C=C(c3ccccc3)Nc3nc(N4C(=O)CCC4=O)nn32)cc1 (stereo not given)	26	1%	1	22µM*
O=C(Nc1cccc(Cl)c1)OCC#CCCl	28	nt	14	nt
CC(=O)NCCCOc1ccc([N+](=O)[O-])cc1Cl	48	30%	16*	-25%
